Screening data deposited in PubChem BioAssay by Buhrlage Lab, Dana-Farber Cancer Institute and Novartis Institutes for BioMedical Research (Cambridge, Mass).
OTUD3 inh: inhibitors of human OTUD3 deubiquitinase; hit rate 0.7% among 47,000; OTU domain-containing protein 3 (Homo sapiens), Q5T2D3; purified OTUD3, Ub-rhodamine fluorescence, 2 h; inhibition, % at 25 µM
USP10 inh: inhibitors of human USP10 deubiquitinase; Ubiquitin carboxyl-terminal hydrolase 10 (Homo sapiens), Q14694; purified USP10, Ub-rhodamine fluorescence, 60 min; inhibition, % at 20 µM; hit rate 1.1% among 47,000
Target sequence (Q14694 whole entry, looked up): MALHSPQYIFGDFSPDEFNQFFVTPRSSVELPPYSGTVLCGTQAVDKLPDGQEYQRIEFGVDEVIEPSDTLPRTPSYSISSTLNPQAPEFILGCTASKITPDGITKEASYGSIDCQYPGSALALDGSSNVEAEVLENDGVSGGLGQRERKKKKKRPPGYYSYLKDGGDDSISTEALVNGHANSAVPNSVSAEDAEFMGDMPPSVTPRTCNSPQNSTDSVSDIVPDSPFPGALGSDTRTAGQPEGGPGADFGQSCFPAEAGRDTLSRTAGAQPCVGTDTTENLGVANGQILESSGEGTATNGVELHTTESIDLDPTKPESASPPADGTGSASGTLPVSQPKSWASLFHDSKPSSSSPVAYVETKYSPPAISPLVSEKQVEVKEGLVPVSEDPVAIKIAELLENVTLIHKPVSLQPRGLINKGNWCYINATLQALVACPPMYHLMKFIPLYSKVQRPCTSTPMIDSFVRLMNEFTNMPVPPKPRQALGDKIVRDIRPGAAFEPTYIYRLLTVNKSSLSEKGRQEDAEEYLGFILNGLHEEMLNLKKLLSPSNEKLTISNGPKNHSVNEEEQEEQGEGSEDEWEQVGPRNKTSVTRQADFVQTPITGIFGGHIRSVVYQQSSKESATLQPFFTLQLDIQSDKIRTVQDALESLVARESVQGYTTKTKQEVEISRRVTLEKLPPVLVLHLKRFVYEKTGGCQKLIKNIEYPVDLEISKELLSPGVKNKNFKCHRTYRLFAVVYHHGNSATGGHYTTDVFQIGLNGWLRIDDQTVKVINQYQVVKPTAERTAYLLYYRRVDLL
USP7 block: inhibitors of human USP7 deubiquitinase | inhibition, % at 20 µM | hit rate 0.3% among 47,000 | AID 1645854, 2021 | Ubiquitin carboxyl-terminal hydrolase 7 (Homo sapiens), Q93009 | purified USP7, Ub-rhodamine cleavage fluorescence
USP28 block: inhibitors of human USP28 deubiquitinase; Ubiquitin carboxyl-terminal hydrolase 28 (Homo sapiens), Q96RU2; purified USP28, Ub-rhodamine cleavage fluorescence, 30 min; inhibition, % at 25 µM; hit rate 3% among 47,000
UCHL1 inh: inhibitors of human UCHL1 deubiquitinase; Ubiquitin carboxyl-terminal hydrolase isozyme L1 (Homo sapiens), P09936; purified UCHL1, Ub-rhodamine cleavage fluorescence; inhibition, % at 20 µM; hit rate 0.2% among 47,000; AID 1645859, 2021
Numbers without * were called inactive; . = no result shown. An excerpt weighted towards active compounds, which were near 4.2% of everything screened. Cut-off read from the data, not from the text of the source: active = inhibition above about 30%; inactive = the rest.

SMILES	OTUD3 inh	USP10 inh	USP7 block	USP28 block	UCHL1 inh
COc1ccc(-c2noc(-c3ccc(N4CCC5(CC4)OCCO5)nc3)n2)cc1	13	-1	7	9	2
COc1ccc(OC)c(NC(=O)Cn2c(=O)n(C3CCCCC3)c(=O)c3ccccc32)c1	12	43*	-3	13	-3
Cc1ccc(C(=O)c2cn(CC(=O)Nc3ccccc3)c3ccc(C)cc3c2=O)cc1	8	36*	19	1	8
COc1ccc(Cl)cc1NC(=O)Cn1c(=O)n(CCCC(=O)NCc2ccc(C)cc2)c(=O)c2sccc21	7	69*	18	-2	4
O=C(CSc1nc2scc(-c3ccco3)c2c(=O)n1-c1ccccc1)Nc1nsc(-c2ccccc2)n1	13	-5	-28	37*	6
COc1ccc(NC(=O)Cn2cc(C(=O)c3ccc(C)cc3)c(=O)c3ccccc32)cc1	10	38*	11	41*	2
O=C(Cc1ccccc1)N1CCC[C@@H]1Cn1nnc(-c2cccnc2)n1	5	-1	1	4	2
Cc1cc(C)cc(NC(=O)CN2C(=O)CC(c3ccccc3)Sc3ccccc32)c1 (stereo not given)	21	13	10	33*	6
COc1cccc(Cn2nc(C(=O)O)c3ccccc3c2=O)c1	-3	-8	-20	38*	-37
Cc1ccc(C)c(NC(=O)Cn2cc(C(=O)C3CC3)c3ccccc32)c1	15	46*	35*	57*	3
O=C(Nc1ccc(Cc2ccncc2)cc1)c1ccccc1Br	-6	4	4	11	1
CCn1c(=N)n(CCOc2ccc(F)cc2)c2ccccc21	-5	0	-81	97*	0
CCOc1cccc(C2c3c(oc4ccc(C)cc4c3=O)C(=O)N2CCN2CCOCC2)c1 (stereo not given)	7	-1	3	9	4
Cc1cc(C)c(NC(=O)Cc2sc(Nc3ccc(C)c(C)c3)nc2O)c(C)c1	10	35*	12	9	-1
Cn1c(=O)c(C(=O)CN2CCN(c3ccc(O)cc3)CC2)c(N)n(Cc2ccccc2)c1=O	1	-1	5	26	4
COc1cc2c(=O)n(CCC(=O)NCc3ccco3)c(=O)n(CC(=O)Nc3c(C)cccc3C)c2cc1OC	50*	-3	9	65*	8
COc1cc(C(=O)Nc2ccc3nccnc3c2)cc(OC)c1OC	2	3	1	34*	3
COc1cc(-c2ccno2)ccc1S(=O)(=O)Nc1ccccc1Cl	6	3	3	60*	4
CN1C(=O)COc2cc(-c3noc(C(=O)NCCc4ccccc4)n3)ccc21	10	6	0	13	0
O=S(=O)(c1ccccc1Cl)N1CCN(c2ccc3nnc(-c4ccco4)n3n2)CC1	28	39*	34*	34*	40*
COc1ccc(-n2c(N(C)C)nc3cc(C(=O)NC4CC4)sc32)cc1	-5	2	0	42*	4
CC(C)c1cnn2c(NCc3ccccc3)cc(NCCCCCCN)nc12	-8	3	7	40*	1
O=C(COc1ccccc1F)N1CCC(Cc2ccccc2)CC1	9	0	-7	11	2
Fc1ccc(CSc2nnc(-c3ccccn3)n2Cc2ccco2)cc1	4	9	-16	56*	0
Clc1cccc(-c2cn[nH]c2C2CCCN2)c1 (stereo not given)	15	3	5	15	4
SMILES	OTUD3 inh	USP10 inh	USP7 block	USP28 block	UCHL1 inh
Cc1nnc(Nc2cccc(C3CCCN(CC(N)=O)C3)n2)s1 (stereo not given)	11	4	1	11	0
CC(C)C(=O)N1CCc2cc(-c3csc(NC(=O)CN4CCc5ccccc5C4)n3)ccc21	-33	-5	-13	-27	-17
Cc1ccc(NC(=O)Nc2cccn3nc(C)nc23)cc1	1	1	1	47*	3
O=C(Cc1ccc(-n2c(=O)c3ccccc3n(Cc3cccc(F)c3)c2=O)cc1)NC1CCCC1	5	16	6	4	-2
CCOC(=O)C1CCN(Cc2cc(=O)oc3cc(O)c(O)cc23)CC1	85*	34*	52*	85*	76*
Fc1ccccc1CSc1nnc(-c2ccccn2)n1Cc1ccco1	5	1	-8	32*	2
COc1cccc2cc(C(=O)Nc3nc4c(s3)COCC4)oc12	10	-1	-3	7	3
Cc1cccc(-n2nnc(C(=O)Nc3ccc(F)cc3)c2C)c1	16	4	1	19	5
Cc1cccc(NC(=O)Nc2nnc(CC(=O)NCc3ccccc3)s2)c1	-1	21	11	-5	-4
Cc1cc(Br)ccc1NC(=O)CSc1nc2c(cc1C#N)C(=O)CCC2	-4	7	7	-9	1
Cc1nc(-c2ccc(C(=O)Nc3ccc(F)cc3)cc2)cs1	10	24	34*	21	10
Cc1ccccc1Cn1cc(SCC(=O)Nc2ccc(F)cc2)c2ccccc21	-6	10	4	1	2
O=C(Cn1c(=O)n(CCC(=O)NC2CCCC2)c(=O)c2ccccc21)Nc1ccccc1F	10	2	6	3	3
O=C(c1c(F)cccc1F)N1CCC[C@@H](Cn2nnc(-c3ccncc3)n2)C1	4	-1	8	10	3
O=C1C(=O)N(c2nc3ccc(F)cc3s2)C(c2ccc(F)cc2)/C1=C(\O)c1ccc(F)cc1 (stereo not given)	-29	61*	15	1	2
Cc1ccc(-n2c(-c3ccccc3)cn3c4c(=O)[nH]c(=O)n(C)c4nc23)cc1Cl	10	8	4	16	1
Cc1nc(C2COCCN2C(=O)c2cc(C(C)(C)C)[nH]n2)cc(=O)[nH]1 (stereo not given)	-9	2	-1	-2	37*
Cc1ccc(Nc2nc(O)c(CC(=O)Nc3ccccc3C)s2)cc1C	13	36*	12	4	2
COc1cccc(NC(=O)Nc2ccc(CCc3nc4ccccc4[nH]3)cc2)c1	-4	13	4	66*	8
Cc1ccc(NC(=O)Nc2ccc(C)n(CC(=O)Nc3ccc(C)cc3C)c2=O)cc1	74*	63*	37*	53*	0
Cc1ccc2[nH]cc(S(=O)(=O)c3ccc(C)c(F)c3)c(=O)c2c1	-3	8	20	-19	4
